Results from PubChem BioAssay AID1892 (NMMLSC, 2009).
About 140 (2.4%) of roughly 5,900 compounds were called active. No stated cut-off is given here; in the data, active means binding response below about 16% or above about 210%; inactive means in between. For the sample, actives were picked, then their nearest neighbours and some compounds at random.

Target: Mitogen-activated protein kinase kinase kinase 2 (Homo sapiens) (UniProt Q9Y2U5)
Assay: wildtype MEKK2 PB1-MEK5 interaction enhancers or blockers – biochemical, single concentration, multiplex bead flow cytometry, confirmation (AID 1892)
Settings: Alexa488-MEK5 binding to MEKK2 WT, at 10 µM, actives lie on both sides

| SMILES | binding response (% of control) |
| --- | --- |
| CCOC(=O)N1CCN(CC(=O)n2c(C)c(C)c3ccccc32)CC1 | 93% (inactive) |
| Cc1no[n+]([O-])c1COc1ccccc1/C=C1\NC(=S)NC1=O | 99% (inactive) |
| Cc1noc(C)c1S(=O)(=O)N(C)Cc1ccccc1 | 105% (inactive) |
| Cc1ccc(C)c(CN2CCC(CNC(=O)Nc3ccc(C)c(F)c3)CC2)c1 | 146% (inactive) |
| COC(=O)c1c(NC(=O)COC(=O)[C@@H](NS(=O)(=O)c2ccccc2)C(C)C)sc2c1CCC2 | 96% (inactive) |
| COc1ccc(SC[C@H](Cc2ccccc2)N2CCN(CCc3ccccc3)CCC2=O)cc1 | 129% (inactive) |
| COC(=O)c1cc(NC(=O)c2cc(C(C)(C)C)nn2Cc2cccc(C)c2)ccc1N1CCOCC1 | 102% (inactive) |
| O=C(/C=C/Nc1ccccc1)c1cnc(-c2ccccc2)s1 | 107% (inactive) |
| Cc1cnc(NC(=O)Cn2cnc3c2c(=O)n(C)c(=O)n3C)s1 | 96% (inactive) |
| O=C(NCCCN1CCCCCC1)C1CC(=O)N(C2CCCC2)C1 (stereo unspecified) | 1% [inhibitor] (active) |
| CCOc1ccc(S(=O)(=O)N(CC(=O)O)c2ccccc2)cc1 | 103% (inactive) |
| CCn1cc(CN2CCC(C(=O)Nc3cccc(-c4cccc(Cl)c4)c3)CC2)cn1 | 182% (inactive) |
| Cc1ccc(N2C(=O)CC(N3CCSCC3)C2=O)c(C)c1 (stereo unspecified) | 103% (inactive) |
| COc1cc(NC(=S)NCc2ccco2)c(OC)cc1Cl | 108% (inactive) |
| COc1ccccc1CC(=O)Nc1ccc([N+](=O)[O-])cc1OC | 100% (inactive) |
| CCn1c(NC(=O)c2ccccc2)c(-c2cccs2)c(=O)c2ccccc21 | 102% (inactive) |
| c1ccc2c(c1)C(=NC1CCCCC1)NC2=NC1CCCCC1 | 125% (inactive) |
| Cc1cn(COC/C=C/c2ccccc2)c(=O)[nH]c1=O | 103% (inactive) |
| COc1cccc(CNCCc2c[nH]c3ccccc23)c1OCc1ccccc1F | 131% (inactive) |
| CC1(C)OC(=O)N2CCc3ccccc3C21C (stereo unspecified) | 101% (inactive) |
| Cc1ccc(Nc2nc(CSc3nnc(-c4ccncc4)n3-c3ccccc3C)cs2)cc1 | 101% (inactive) |
| O=c1c2ccccc2c(-c2ccccc2)nn1Cc1ccccc1 | 100% (inactive) |
| Cc1c(-c2ccccc2)cn2c1-c1ccc(C)n1CC2 | 93% (inactive) |

| SMILES | binding response (% of control) |
| --- | --- |
| O=C(NCCCN1CCN(c2ccc(F)cc2)CC1)Nc1ccc([N+](=O)[O-])cc1 | 129% (inactive) |
| CCc1ccc2nc(Nc3ncc(C(C)=O)c(C)n3)nc(C)c2c1 | 103% (inactive) |
| CCOC(=O)C(NS(=O)(=O)c1ccc(C)cc1)(C(F)(F)F)P(=O)(OCC(C)C)OCC(C)C (stereo unspecified) | 90% (inactive) |
| CN1C(=O)/C(=C\c2ccc(-c3ccccc3)o2)SC1=S | 23% (inactive) |
| CN1CCN(/N=C/c2ccc(C#N)cc2)CC1 | 92% (inactive) |
| COc1cc2c(cc1OC)CN(C(=O)c1ccc(S(=O)(=O)N3CCCCCC3)cc1)CC2 | 97% (inactive) |
| O=C(Nc1cccnc1)c1cc(Cl)ccc1Cl | 109% (inactive) |
| FC(F)(F)c1nc(-c2ccccc2)ncc1-c1nnnn1-c1ccccc1 | 96% (inactive) |
| CCCCCCCCCCOC(=O)Cn1c(COc2ccc(C)cc2)[n+](C)c2ccccc21 | 217% (active) |
| CCN(CC)CCCNC(=O)c1ccc2c(=O)n(Cc3ccc4c(c3)OCO4)c(=S)[nH]c2c1 | 128% (inactive) |
| C=CCN(CC=C)S(=O)(=O)c1ccc(C(=O)Nc2sc3c(c2C(N)=O)CCCCC3)cc1 | 99% (inactive) |
| CCN1CCN(c2ccc(S(=O)(=O)N3CCCCC3)cc2NC(=O)Cc2c(Cl)cccc2Cl)CC1 | 125% (inactive) |
| c1ccc(CN2CCC(N=C3NN=C(c4ccc5c(c4)OCCO5)CS3)CC2)cc1 | 164% (inactive) |
| CCO[C@H]1OC(C(=O)N2CCOCC2)=C[C@@H](c2ccc3c(c2)OCO3)[C@@H]1CCCO | 101% (inactive) |
| CC1CCN(C2=NC(=O)/C(=C/c3cn[nH]c3-c3ccccc3)S2)CC1 | 94% (inactive) |
| Cc1ccccc1CCN(CC(=O)NC1CCCCC1)C(=O)c1csnn1 | 96% (inactive) |
| Cc1nn(-c2ccccc2)c(C)c1NC(=O)CCl | 95% (inactive) |
| Cc1nc2cc(S(=O)(=O)C(F)(F)F)ccc2s1 | 106% (inactive) |
| O=C(O)C1CCN(c2ccc([N+](=O)[O-])cc2[N+](=O)[O-])CC1 | 103% (inactive) |
| COc1cc(CC(=O)N/N=C/c2ccccc2)c([N+](=O)[O-])cc1OC | 99% (inactive) |
| COc1ccc(C2CC(c3cccs3)=NN2c2nc(C)c(C(C)=O)s2)cc1OC (stereo unspecified) | 82% (inactive) |
| CCc1ccc(-c2nn(-c3ccccc3)cc2CSC(=N)N)cc1 | 210% (active) |
| CCN1CCN(CCNC(=O)c2ccc(/C=C3/Sc4ccccc4N(Cc4cccc(C)c4)C3=O)cc2)CC1 | 236% (active) |

| SMILES | binding response (% of control) |
| --- | --- |
| CC(C)CC(=O)NC(=S)Nc1cc(C(=O)O)ccc1Cl | 102% (inactive) |
| O=C(O)CCCC(=O)Nc1ccc(Oc2cccc(C(F)(F)F)c2)nc1 | 106% (inactive) |
| NC(N)=N/N=C/c1ccc(OCc2ccc(Cl)cc2Cl)cc1 | 234% (active) |
| CC(C)(C)NC(=O)c1cccc(NC(=O)Cc2ccc(Br)cc2)c1 | 100% (inactive) |
| CCCCn1c(SCC(=O)NCCc2ccc(OC)c(OC)c2)nc2c1c(=O)n(C)c(=O)n2C | 103% (inactive) |
| Cc1c(S(=O)(=O)NCc2ccccc2)c(=O)n(C)c(=O)n1C | 102% (inactive) |
| C=CCN1C=C2C(=O)C(C)(OC(=O)CCc3ccccc3)C(=O)C=C2C=C1c1ccc(C#N)cc1 (stereo unspecified) | 98% (inactive) |
| O=C(NC1CCN(Cc2ccccc2)CC1)c1cc(Br)c(Br)[nH]1 | 128% (inactive) |
| CCC(=C/c1sc2ccc3ccccc3c2[n+]1C)/C=C1\Sc2ccc3ccccc3c2N1C | 13% [inhibitor] (active) |
| O=C(NC1CCN(Cc2ccccc2)CC1)c1ccc(Oc2cc(Cl)cc(Cl)c2)o1 | 138% (inactive) |
| CCN(CC)CCOc1ccc2c(c1)C(=NNC(=O)c1ccccn1)c1cc(OCCN(CC)CC)ccc1-2 | 210% (active) |
| O=C(CC1SCCNC1=O)Nc1ccc(Cl)c(Cl)c1 (stereo unspecified) | 104% (inactive) |
| COc1ccc(CC(=O)N2N=C(C)CC2(O)C(F)(F)F)cc1 (stereo unspecified) | 96% (inactive) |
| C/C=C/c1ccc(OCCCCN2CCC(C)CC2)c(OC)c1 | 109% (inactive) |
| Cc1ccc(S(=O)(=O)/N=S(\C)C(C)C)cc1 (stereo unspecified) | 101% (inactive) |
| O=C(CSc1ccc(-c2ccc(F)cc2)nn1)Nc1ccc2c(c1)OCCO2 | 105% (inactive) |
| CN(c1ccccc1)c1ccc(/C=c2\s/c(=C(/C#N)C(=O)C(C)(C)C)n(Cc3ccco3)c2=O)cc1 | 73% (inactive) |
| C=CCn1c(=S)sc2c(=O)[nH]c(C)nc21 | 106% (inactive) |
| CC1(C)Cc2cccc(OCC(=O)N3CCN(c4ccc([N+](=O)[O-])cc4)CC3)c2O1 | 99% (inactive) |
| CCCCCCCCCCOC(=O)Cn1c(COc2cccc(OC)c2)[n+](C)c2ccccc21 | 257% (active) |
| CCOc1cc(C(=O)OCC(=O)Nc2cccc(C)c2)ccc1OCC(=O)N1CCOCC1 | 106% (inactive) |
| CCOc1ccc(S(=O)(=O)NCCCn2ccnc2)cc1NC(C)=O | 100% (inactive) |
| O=c1[nH]c(=S)[nH]c2[nH]c(=S)[nH]c12 | 101% (inactive) |

| SMILES | binding response (% of control) |
| --- | --- |
| O=C(c1ccc(Br)o1)N(c1ccccn1)C1CCCCC1 | 101% (inactive) |
| COc1ccc(C(=O)C[n+]2ccc(C)cc2)cc1 | 104% (inactive) |
| Cc1nn(-c2ccccc2)c(NC(=O)c2cccs2)c(-c2ccc(Cl)cc2)c1=O | 101% (inactive) |
| CCNC(=O)CSc1nc(-c2ccccc2)cs1 | 99% (inactive) |
| COc1cccc(Nc2ncccc2C(=O)O)c1 | 97% (inactive) |
| Cc1ccccc1-c1ccc(Nc2ccc(C(=O)N3CCOCC3)cc2)nn1 | 103% (inactive) |
| CCCN(CCC)c1nc2c(C)cccn2c(=O)c1/C=C1/SC(=S)N(Cc2ccco2)C1=O | 85% (inactive) |
| COc1ccc(NC(=O)Cn2nnc(C(=O)NCCc3ccc(OC)c(OC)c3)c2N)cc1 | 98% (inactive) |
| COc1cc(-c2nnc(Cn3cc(C(F)(F)F)ccc3=O)o2)cc(OC)c1OC | 103% (inactive) |
| O=C(O)/C(=C/c1cccnc1)NC(=O)c1ccccc1 | 103% (inactive) |
| O=C(O)c1cc(Cl)c(Cl)cc1C(=O)Nc1cccc2ncccc12 | 99% (inactive) |
| CC(C)CC(=O)NC(=S)NCc1ccccc1 | 98% (inactive) |
| COCCN1C=C2C(=O)C(C)(OC(=O)C3CCCC3)C(=O)C=C2C=C1c1ccsc1 (stereo unspecified) | 96% (inactive) |
| N#C/C(=C\C1=C(N2CCOCC2)C(=C\c2ccccc2)/CC1)C(=O)Nc1ccccc1F | 10% [inhibitor] (active) |
| O=C1Nc2ccc(Br)cc2/C1=N/N=C/C1=C(N2CCOCC2)C(=C\c2ccccc2)/CC1 | 47% (inactive) |
| O=C(CCCO)N/N=C/c1cc(Br)ccc1O | 106% (inactive) |
| Cc1ccc(C(=O)NC(=S)Nc2ccc3[nH]c(=O)[nH]c3c2)cc1C | 101% (inactive) |
| FC(F)(F)c1cccc(N/N=C/c2ccccc2)c1 | 151% (inactive) |
| O=C(CN1C(=O)c2cccnc2Oc2ccc(Cl)cc21)Nc1ccc(F)cc1 | 99% (inactive) |
| CN(CC(=O)Nc1cccc(F)c1)CC(=O)Nc1cccc([N+](=O)[O-])c1 | 99% (inactive) |
| COc1cccc(/C=N\NC(=O)C2=NNC(=O)C2C)c1O (stereo unspecified) | 100% (inactive) |
| COc1ccc(N2CCN(Cc3nnc(-c4ccccc4)o3)CC2)cc1 | 94% (inactive) |
